Results published in PubChem BioAssay (NCI).
The panel holds about 83,000 compounds, 20% with a hit somewhere; the sample as a whole holds those more often.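 Note: values are percent growth. 100 is the growth of untreated cells, values between 100 and 0 indicate rising inhibition; between -100 and 0 indicates cell death.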 Unmarked numbers belong to inactive results. The source made the active and inactive calls. Rule for the calls: active = growth percent below 10; inactive = the rest.

Assays:
Test in all cases: NCI-60 one-dose screen, 48 h (100 = growth as untreated, 0 = no growth, -100 = all killed)
SR leukemia = conditions: 10 µM unless noted
RPMI-8226 leukemia = conditions: 10 µM unless noted
OVCAR-8 ovarian = conditions: 10 µM unless noted
OVCAR-5 ovarian = conditions: 10 µM unless noted
OVCAR-4 ovarian = conditions: 10 µM unless noted
SK-OV-3 ovarian = conditions: 10 µM unless noted
IGROV1 ovarian = conditions: 10 µM unless noted
OVCAR-3 ovarian = conditions: 10 µM unless noted
NCI/ADR-RES ovarian = conditions: 10 µM unless noted
T-47D breast = conditions: 10 µM unless noted
MDA-MB-435 melanoma = conditions: 10 µM unless noted
SW-620 colon = conditions: 10 µM unless noted
MCF7 breast = conditions: 10 µM unless noted
HCT-116 colon = conditions: 10 µM unless noted
KM12 colon = conditions: 10 µM unless noted
BT-549 breast = conditions: 10 µM unless noted
HCC-2998 colon = conditions: 10 µM

| SMILES | growth (SR leukemia) | growth (RPMI-8226 leukemia) | growth (OVCAR-8 ovarian) | growth (OVCAR-5 ovarian) | growth (OVCAR-4 ovarian) | growth (SK-OV-3 ovarian) | growth (IGROV1 ovarian) | growth (OVCAR-3 ovarian) | growth (NCI/ADR-RES ovarian) | growth (T-47D breast) | growth (MDA-MB-435 melanoma) | growth (SW-620 colon) | growth (MCF7 breast) | growth (HCT-116 colon) | growth (KM12 colon) | growth (BT-549 breast) | growth (HCC-2998 colon) |
| --- | --- | --- | --- | --- | --- | --- | --- | --- | --- | --- | --- | --- | --- | --- | --- | --- | --- |
| CC1(O)CCC2CC3OC3(C)CCC3OC3(C)C(O)CC1C2(C)C (stereo unspecified) | 104% | 84.4% | 87.3% | 120% | 91.1% | 109% | 70% | 118% | 112% | 116% | 113% | 99.2% | 105% | 121% | 112% |  |  |
| CO[C@H]1C[C@@H]2CC[C@@H](C)[C@@](O)(O2)C(=O)C(=O)N2CCCC[C@H]2C(=O)O[C@H]([C@H](C)C[C@@H]2CC[C@@H](OCCO)[C@H](OC)C2)CC(=O)[C@H](C)/C=C(\C)[C@@H](O)[C@H](OC)C(=O)[C@H](C)C[C@H](C)\C=C/C=C/C=C/1C | 11.3% | 35.6% | 40.9% | 50.8% | 26.8% | 35% | 16.3% | 63.4% |  | 7.51% (active) | 56.4% | 53.7% | 35.8% | 64.3% | 55.3% | 42.3% | 66% |
| O=C1NC(=O)C(c2cnc3ccccn23)=C1c1cn2c3c(cc(F)cc13)CN(C(=O)N1CCCCC1)CC2 | 10% | 60.8% | 19.7% | 102% | 38.7% | 39.4% | 53.3% | 52.8% | 74.4% | 33.8% | 51.2% | 59.6% | 35.2% | 17.1% | 46.2% | 61.1% |  |
| C/C=C/C=N/NC(=S)Nc1ccccc1 | 83.4% | 104% | 96.5% | 82.2% | 94.1% | 94.2% | 93.6% | 117% |  | 111% | 109% | 121% | 86% | 97.9% | 98.6% | 96.5% | 104% |
| O=C(NC1CCNCC1)c1[nH]ncc1NC(=O)c1c(Cl)cccc1Cl | 2.12% (active) | 1.32% (active) | 9% (active) | 9.52% (active) | 8.44% (active) | 7.3% (active) | 10.2% | 4.35% (active) |  | -3.82% (active) | -43.3% (active) | 6.16% (active) | 3.78% (active) | 4.77% (active) | 8.2% (active) | 7.37% (active) | -2.4% (active) |
| COc1cc(N2CCC(N(C)C)CC2)ccc1Nc1ncc(Cl)c(Nc2ccccc2P(C)(C)=O)n1 | 6.79% (active) | 27.9% | 4.01% (active) | 1.36% (active) | 18.2% | -77.7% (active) | -24.5% (active) | 16.3% | 78.1% | 56.2% | 23.5% | -1.28% (active) | 33.1% | -19.6% (active) | -1.59% (active) | -14.1% (active) |  |
| CS(=O)(=O)N1CCc2c(-c3cnc(N)nc3)nc(N3CCOCC3)nc21 | 6.13% (active) | 18.1% | 6.31% (active) | 4.76% (active) | -5.74% (active) | -40.6% (active) | -38.1% (active) | 9.64% (active) | 12.9% | -37.2% (active) | 2.21% (active) | 24.3% | 6.89% (active) | 20.4% | 8.03% (active) | -7.63% (active) |  |
| CC[C@@H]1C(=O)N(C)c2cnc(Nc3ccc(C(=O)NC4CCC(N5CCN(CC6CC6)CC5)CC4)cc3OC)nc2N1C(C)C (stereo partly specified) | -11.5% (active) | -42.8% (active) | 1.34% (active) | 22.5% | 24.8% | -68.8% (active) | -18.5% (active) | -13.8% (active) | 25.8% | 7.48% (active) | -29.6% (active) | 12.2% | -24% (active) | -6.9% (active) | 4.24% (active) | 18.3% |  |
| ClCc1ccc(-c2ccc(Cn3cnc4c(Cl)nc(Cl)nc43)cc2)cc1 | 8.65% (active) | -47.4% (active) | -40% (active) | 57.8% | 21.7% | 87.8% | -64.4% (active) | -93.1% (active) | 20.8% | -23.5% (active) | 4.56% (active) | -31.6% (active) | -31.8% (active) | -59.6% (active) | -66.9% (active) |  |  |
| O=C1C=CC2(NN=C(c3ccccc3)N2c2cccc(Cl)c2)c2cccc(O)c21 (stereo unspecified) | 49.9% | 57.4% | 63.1% | 52.8% | 59.3% | 92.5% | 70.4% | 36.6% | 56% | 101% | -91.9% (active) | 82% | 62.5% | 54.8% | 64.9% | 61.7% |  |
| Cc1nc(Nc2n[nH]c3c2CN(C(=O)N[C@H](CN(C)C)c2ccccc2)C3(C)C)c2sccc2n1 | -12.1% (active) | -35.2% (active) | -26.3% (active) | -2.55% (active) | -12% (active) | -26.8% (active) | -17.9% (active) | 8.31% (active) | 40.3% | -25.2% (active) | -66.2% (active) | 1.22% (active) | -3.74% (active) | -9.97% (active) | -12.7% (active) | -42.5% (active) |  |
| COCC(=O)NC/C=C/c1ccc2ncnc(Nc3ccc(Oc4ccc(C)nc4)c(C)c3)c2c1 | 22.5% | 50.6% | 38.5% | 21.6% | 40.1% | -18.6% (active) | -8.37% (active) | 63.3% | 57.1% | -0.662% (active) | 32.9% | 47.9% | 49.1% | 29.3% | 28.8% | 62% |  |
| CCCS(=O)(=O)Nc1ccc(F)c(C(=O)c2c[nH]c3ncc(-c4ccc(Cl)cc4)cc23)c1F | 15.3% | 29.2% | 32.1% | 49% | 49.3% | -0.481% (active) | 22.1% | 65.4% | 48.9% | 8.42% (active) | 13.4% | 78.5% | 44.6% | 27.3% | 32% | 41.1% |  |
| O=C1NC(=O)/C(=C/c2ccc3nccc(-c4ccncc4)c3c2)S1 | -26.5% (active) | -16.5% (active) | -18.8% (active) | -30.1% (active) | -22.7% (active) | -60.3% (active) | -60.1% (active) | -30.4% (active) | -14.6% (active) | -41.7% (active) | -11% (active) | 1.44% (active) | 0.645% (active) | -38.6% (active) | 1.44% (active) | -36.7% (active) |  |
| COc1cc2c(cc1OCCCCCN1CCN(c3ncnc4ccccc34)CC1)N=CC1CCCN1C2=O (stereo unspecified) | 0.841% (active) | -35.6% (active) | 1.28% (active) | 23.8% | -3.06% (active) | 19.5% | -38.4% (active) | 1.46% (active) | 12.8% | 10.6% | -72.1% (active) | -1.54% (active) | 12.1% | 4.44% (active) | -16.1% (active) |  |  |
| CNc1ncc2cc(-c3cc(NC(=O)NCCC(C)(C)C)c(F)cc3C)c(C)nc2n1 | 17.7% | 21% | 27% | 6.28% (active) | 33.2% | -26% (active) | -10.2% (active) | 54.5% | 24.7% | -2% (active) | 9.76% (active) | 17.5% | 45.7% | 4.36% (active) | 18.2% | 30.5% |  |
| Clc1nc(Cl)c2ncn(CC#CCn3cnc4c(Cl)nc(Cl)nc43)c2n1 | -52.6% (active) | -56.6% (active) | -34.8% (active) | -2.99% (active) | -70.8% (active) | 87.5% | -75.4% (active) | -90.9% (active) | 59.8% | -21.5% (active) | 4.04% (active) | -44.7% (active) | -22.8% (active) | -34.6% (active) |  |  |  |
| O=C(N/N=C/c1ccc(Cl)cc1)c1cc(-c2cc3ccccc3o2)nn1-c1ccccc1 | 87.9% | 47.6% | 93.7% | 101% | 87.3% | 94% | 65.9% | 106% | 93.4% | 85.6% | 103% | 101% | 85.6% | 92.3% |  |  |  |
